{"source": "PubChem BioAssay (NCATS)", "data": [{"assay": "qHTS drug screen for cell cycle checkpoint inhibitors in PARPi-resistant BRCA-mutant ovarian cancer cell lines. (AID 1963452)", "conditions": "PEO1/OlaR viability, CellTiter-Glo luminescence, 96 h; measured here: PEO4 Z-AUC; stronger effect = lower value", "method_in_brief": "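PEO1, PEO4 and PEO1/OlaR ovarian cancer cells, 600 per well, exposed 96 h at 37C to a dilution series. Viability read by CellTiter-Glo luminescence, normalized to DMSO and empty wells; activity summarized as Z-AUC.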", "values": [{"smiles": "O=C(NCC1CCCCN1)c1cc(OCC(F)(F)F)ccc1OCC(F)(F)F", "note": "(stereo not given)", "Z-AUC": -1.07}, {"smiles": "CN(C)c1ccc(O)c2c1C[C@H]1C[C@H]3[C@H](N(C)C)C(=O)C(C(N)=O)=C(O)[C@@]3(O)C(=O)C1=C2O", "Z-AUC": 0.369}, {"smiles": "O=C(CCc1ccc(O)cc1)c1c(O)cc(O)cc1O", "Z-AUC": -0.52}, {"smiles": "Cc1cccc(CN2CCN(C(c3ccccc3)c3ccc(Cl)cc3)CC2)c1", "note": "(stereo not given)", "Z-AUC": -1}, {"smiles": "C[C@H](Cc1ccc(O)c(O)c1)[C@@H](C)Cc1ccc(O)c(O)c1", "Z-AUC": 0.729}, {"smiles": "NCCCCNCCCN", "Z-AUC": 0.641}, {"smiles": "Nc1nc(OCc2ccccc2)c2[nH]cnc2n1", "Z-AUC": 0.209}, {"smiles": "CC(C)Oc1ccc2c(=O)c(-c3ccccc3)coc2c1", "Z-AUC": -0.189}, {"smiles": "CC(C)c1ccc2c(c1)c(SC(C)(C)C)c(CC(C)(C)C(=O)O)n2Cc1ccc(Cl)cc1", "Z-AUC": 0.661}, {"smiles": "Oc1ccc(-c2nc(-c3ccc(F)cc3)c(-c3ccncc3)[nH]2)cc1", "Z-AUC": 0.0892}, {"smiles": "CC(=O)N1CCN(c2ccc(OC[C@H]3CO[C@](Cn4ccnc4)(c4ccc(Cl)cc4Cl)O3)cc2)CC1", "Z-AUC": 0.494}, {"smiles": "Nc1nc(N)c(N=O)c(OCC2CCCCC2)n1", "Z-AUC": 0.22}, {"smiles": "Clc1ccc(C(Cn2ccnc2)OCc2c(Cl)cccc2Cl)c(Cl)c1", "note": "(stereo not given)", "Z-AUC": 0.49}, {"smiles": "O=Nc1c(-c2c(O)[nH]c3cc(Br)ccc23)[nH]c2ccccc12", "Z-AUC": -0.803}, {"smiles": "NC(=NCc1ccccc1)NC(=O)c1nc(Cl)c(N)nc1N", "Z-AUC": -0.0693}, {"smiles": "Clc1ccc2c(N3CCN(CCCN4CCN(c5ccnc6cc(Cl)ccc56)CC4)CC3)ccnc2c1", "Z-AUC": 0.795}, {"smiles": "Cc1ccc(S(=O)(=O)NC(=O)NN2CC3CCCC3C2)cc1", "note": "(stereo not given)", "Z-AUC": 1.09}, {"smiles": "O=C1NC(=O)C(c2ccccc2[N+](=O)[O-])=C1Nc1ccc(O)c(Cl)c1", "Z-AUC": 0.349}, {"smiles": "CCN(CC)C(=S)SSC(=S)N(CC)CC", "Z-AUC": 0.454}, {"smiles": "O=C(c1ccccc1)c1ccc2n1CCC2C(=O)O", "note": "(stereo not given)", "Z-AUC": 0.897}, {"smiles": "Oc1ccc2ccccc2c1SSc1c(O)ccc2ccccc12", "Z-AUC": 0.501}, {"smiles": "Cc1cc(Cl)ccc1OCCCC(=O)NO", "Z-AUC": 0.182}, {"smiles": "Cc1cc(O)c2c(c1)C(=O)c1cc(O)cc(O)c1C2=O", "Z-AUC": 0.55}, {"smiles": "Cc1cccc(-c2[nH]ncc2-c2ccc3ncccc3n2)n1", "Z-AUC": 0.305}, {"smiles": "C[C@@H](c1ncncc1F)[C@](O)(Cn1cncn1)c1ccc(F)cc1F", "Z-AUC": 0.481}, {"smiles": "O=c1cc(N2CCOCC2)oc2c(-c3ccccc3)cccc12", "Z-AUC": 0.809}, {"smiles": "Cc1ccc(Nc2nccc(N(C)c3ccc4c(C)n(C)nc4c3)n2)cc1S(N)(=O)=O", "Z-AUC": 0.955}, {"smiles": "O=C1c2c(O)cc(O)cc2OC(c2ccc(O)c(O)c2)C1O", "note": "(stereo not given)", "Z-AUC": -0.326}, {"smiles": "S=c1nc[nH]c2nc[nH]c12", "Z-AUC": -0.594}, {"smiles": "O=C(NOCC1CC1)c1ccc(F)c(F)c1Nc1ccc(I)cc1Cl", "Z-AUC": 0.149}, {"smiles": "COc1cc(Nc2c(C#N)cnc3cc(OCCCN4CCN(C)CC4)c(OC)cc23)c(Cl)cc1Cl", "Z-AUC": 0.9}, {"smiles": "COc1ccccc1N1CCN(CCN(C(=O)C2CCCCC2)c2ccccn2)CC1", "Z-AUC": 0.876}, {"smiles": "CCCS(=O)c1ccc2nc(NC(=O)OC)[nH]c2c1", "note": "(stereo not given)", "Z-AUC": 0.468}, {"smiles": "C[C@@H](N)C1CCC(C(=O)Nc2ccncc2)CC1", "note": "(stereo not given in full)", "Z-AUC": 0.552}, {"smiles": "CN(C)C(=O)[C@H](O)[C@H](Cc1ccccc1)NC(=O)c1cc2cc(Cl)ccc2[nH]1", "Z-AUC": -0.0271}]}]}
